The text below walks through data of PubChem BioAssay (NCATS).

Structures are written as SMILES. Records with an inconclusive call do not appear. A number with no mark means an inactive call. The call rests on the fitted dose curve; in most records, active means well fitted activation curve with a large enough effect; inconclusive means small, poorly fitted or top-dose-only effect; inactive means flat fitted curve, though single readings scatter.

This experiment in a line: Cellular Toxicity (caspase-3) H-4-II-E (AID 663).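 Further: cells exposed to compound for 16 hr before readout; 0% = DMSO basal and 100% = 100 µM tamoxifen.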 Conditions: H-4-II-E rat hepatoma; Potency: caspase-3 activation; series mostly up to 92.2 µM; caspase-3 activation: at the top concentration. An excerpt:
NIH Chemical Genomics Center [NCGC]
NIH Molecular Libraries Screening Centers Network [MLSCN]
National Institutes of Environmental Health Sciences [NIEHS]
National Toxicology Program [NTP]
We have developed a 1536-well cell-based assay for quantitative high throughput screening (qHTS) against a number of cell lines to determine in vitro caspase 3/7 of small molecules. This particular assay uses the H-4-II-E cell line which is derived from rat hepatoma.
NCGC Assay Protocol Summary:
The Caspase-Glo 3/7 assay (Promega) is a homogeneous method to measure caspase-3 and caspase-7 activities in cultured cells. The quantitation of caspase 3/7 activity is based on the cleavage of a peptide-aminoluciferin substrate. After caspase cleaves the substrate the free aminoluciferin is liberated and serves as the substrate of luciferase, which generates the light. The luminescent signal is proportional to amount of caspase 3/7 activity present.
Using the Caspase-Glo 3/7 assay, the amount of caspase 3/7 activity was measured in the H-4-II-E cell line with complete culture medium following compound treatment for 16 hours. The assay was performed in opaque white 1536-well plates. In the screen, tamoxifen and doxorubicin were used as positive controls. Library compounds were measured for their ability to cause the activation of caspase 3/7 in the cell line, as reflected by an increase in luminescence signal, in a concentration-dependent manner. Data were normalized to the controls for basal activity (DMSO only) and 100% stimulation (100 uM tamoxifen). AC50 values were determined from concentration-response data modeled with the standard Hill equation.
qHTS protocol for caspase 3/7 assay in H-4-II-E cells
[Step] [Parameter] [Value] [Description]
1. Reagent; 5 uL; 1500 H-4-II-E cells/well
2. Time; 5 hr; 37 °C incubation
4. Controls; 23 nL; Tamoxifen 0.23 uM to 100 uM & Doxorubicin 7.0 pM to 100 uM
5. Time; 16 hr; 37 °C incubation
6. Reagent; 5 uL; Caspase-Glo 3/7 reagent
7. Time; 20 min; Room Temperature
8. Detection; Luminescence; Viewlux plate reader
Keywords: caspase 3/7, apoptosis, H-4-II-E cell line, luminescence, NTPHTS, NTPHTS_NCGC, NIEHS, EPA, DSSTox, MLSMR, MLSCN, NIH Roadmap, qHTS, NCGC
On to `CC(C)[N+](=O)[O-]`, for which the “caspase-3 activation” value was 0.699%.
`C/C=C/CC#N`: the “caspase-3 activation” value is 0.913%.
The figure for `OC[P+](CO)(CO)CO` is 11.1%; for `CN(C)N=O` it is 1.49%.
The result for `C=CC(=O)OCC(CC)CCCC` (stereo not given) reads 0.661%.
For `CCOP(=O)(OCC)OCC`, the “caspase-3 activation” value is 0.316%.
The result for `CC(C)Br` reads 0.595%; that for `CC(C)(C)C(O)(CCc1ccc(Cl)cc1)Cn1cncn1` (stereo not given), 0.573%; that for `Nc1cc(Cl)cc(C(=O)O)c1Cl`, 0.328%.
The figure for `Nc1ccc2ccccc2c1` is 2.79%; for `Cc1cc(-c2ccc(N)c(C)c2)ccc1N` it is -0.278%.
The result for `O=C(Cc1ccccc1)OCc1ccccc1` reads -0.551%; that for `Nc1ccc(-c2ccc(N)cc2)cc1`, 1.46%; that for `ClC(Cl)(Cl)C(Cl)(Cl)Cl`, 0.142%.
In the case of `N#CCc1ccccc1`, the “caspase-3 activation” value is 0.37%.
The result for `CCCCNC(=O)n1c(NC(=O)OC)nc2ccccc21` reads 1.26%; that for `C=CCOCC1CO1` (stereo not given), 2.7%.
As to `CC(C)(COCC1CO1)COCC1CO1` (stereo not given), the “caspase-3 activation” value is 0.463%.
Consider `CC(C)OC(=O)Cc1ccccc1`, for which the “caspase-3 activation” value is 0.307%.
For the compound `O=[N+]([O-])c1ccccc1CCl`, the “caspase-3 activation” value was -3.2%.
The result for `C/C=C/C=O` reads 0.43%.
The figure for `CCOP(=S)(OCC)SCCSCC` is -0.181%; for `CCN(N=O)C(N)=O` it is 0.0597%; for `Cc1cc(N=Nc2ccccc2C)ccc1N` it is -3.72%.
As for `BrCCc1ccccc1`, the “caspase-3 activation” value is 2.78%.
The figure for `C=C(Cl)CSC(=S)N(CC)CC` is 0.487%; for `CN(C)c1ccc(N(C)C)cc1` it is 3.46%.
The result for `ClCC(Br)CBr` (stereo not given) reads -0.643%.
In the case of `Nc1cc(Cl)ccc1O`, the “caspase-3 activation” value is 5.89%.
The figure for `ClCc1ccccn1` is 4.06%; for `C[N+](=O)[O-]` it is 0.72%.
The figure for `O=S(=O)(Cl)c1ccccc1` is -0.19%; for `Cc1ccc(N)cc1Cl` it is 0.508%.
The figure for `CN(C)c1ccc(N)cc1` is 0.176%; for `COC(C)(C)C` it is -0.716%.
For the compound `ClCCOCCCl`, the “caspase-3 activation” value was 0.361%.
In the case of `C1CC2OC2CC1C1CO1` (stereo not given), the “caspase-3 activation” value is 1.37%.
The figure for `c1ccc(P(c2ccccc2)c2ccccc2)cc1` is 0.0259%.
The result for `Clc1ccc(Cl)c(Cl)c1` reads 0.835%; that for `C=CCCl`, -0.259%.
